Laboratory results as given in PubChem BioAssay AID488857 (Sanford-Burnham Center for Chemical Genomics, 2010).
Hit rate of the full screen: of about 1,400 compounds, about 560 (40%) were called active.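 Rule for the calls: active = mean inhibition over duplicate tests at 10 µM above 50%; inactive = the rest.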 So high a share suggests a set chosen from earlier hits. This is one part of the list.

Assay: ASC/caspase-1 reporter retest in S. cerevisiae at one dose, specificity check for NALP1 project (AID 488857)
Settings: S. cerevisiae ASC/Caspase-1, beta-galactosidase luminescence, 24 h; at 10 µM; stronger effect = higher value

inhibition, active:
Cc1sc(NC(=O)c2ccco2)nc1-c1ccccc1 79%
CCCCCCCCCCCCCCCCn1cc[n+](C)c1 89.7%
C=C(C)COc1ccc2c(CC)cc(=O)oc2c1C 61.5%
Cc1c(Cl)sn(-c2ccc(Cl)cc2)c1=O 84.5%
COc1ccccc1C(C[N+](=O)[O-])c1c(N)n(C)c(=O)n(C)c1=O (configuration not stated) 99.8%
COc1ccc(-c2cc(-c3cc(OC)ccc3O)[nH]n2)cc1 57.5%
O=C(CCl)NC(=O)NC12CC3CC(CC(C3)C1)C2 59.9%
COC(=O)c1cc(=O)n(-c2ccccc2)c(=Nc2ccccc2)s1 61.7%
CN(Cc1ccccc1)c1ncnc2c1cnn2-c1ccccc1 66.2%
N/C(Cc1ccc([N+](=O)[O-])cc1)=N\OC(=O)c1ccccc1Br 71%
CCC(C(=O)OC)n1cnc2scc(-c3ccc(C)c(C)c3)c2c1=O (configuration not stated) 98.5%
Cc1ccc(C(=O)Oc2ccc3c(c2)ncn3C)cc1 61.9%
CCOC(=O)/C=C/C(=O)Nc1cccc([N+](=O)[O-])c1 55.5%
O=C(NC1CCCCC1)c1noc2c1CCCCC2 71.2%
C(=C\c1nc(N2CCCC2)c2ccccc2n1)/c1ccccc1 91.5%
CC(C)NC(=O)/C(C#N)=C/c1cccc(NC(=O)c2ccccc2Cl)c1 63.5%
COc1ccccc1OCC(=O)NCCSCc1ccc(Cl)cc1 64.2%
O=C(Nc1ccc(C#Cc2ccccc2)cc1)C1CC1 73.2%
CCN(CC)C1CC(=O)N(c2cccc(C)c2)C1=O (configuration not stated) 58%
COc1ccc(C2NCCc3c2[nH]c2ccccc32)cc1CSc1nc2ccccc2s1 (configuration not stated) 50%
Cc1ccc(C(=O)Nc2ccc3nc(C)sc3c2)s1 87.8%
CN(C)C(C)(C)C#CCC(c1ccccc1)c1ccccc1 55%
COc1ccc(/C=C/C(=O)Nc2ccc3c(c2)CCC3)cc1OC 86.2%
Cc1ccsc1/C=N/n1c(-c2ccccn2)n[nH]c1=S 54.9%
Oc1c(Br)cc(Br)cc1C=Nc1ccc2c(c1)OCO2 64.6%
Brc1cccc(OCCCCN2CCCCC2)c1 53.8%
Cc1ccc(OCc2nc(-c3ccc(Cl)cc3)n[nH]2)cc1 78.2%
O=[N+]([O-])c1ccc2nc(-c3ccccn3)[nH]c2c1 70%
CCc1ccc(NCc2nc(-c3ccccc3)no2)cc1 57.2%
O=[N+]([O-])c1ccc(O)c2ncccc12 99%
O=C(NCc1ccc(F)cc1)c1cc(-c2ccco2)on1 52.4%
CCOc1ccc(C(=O)C(CCC(CN(C)C)C(=O)c2ccc(OCC)cc2)CN(C)C)cc1 (configuration not stated) 63.5%
O=C(Nc1ccc2c(c1)Cc1ccccc1-2)c1ccncc1 74.5%
CC(=O)Nc1sc2c(c1-c1nc3ccccc3s1)CCN(C(C)C)C2 98%
OC(CNCCc1ccc(C(F)(F)F)cc1)COc1cccc2ccccc12 (configuration not stated) 59.9%
CCOC(=O)Nc1ccc2c(C)cc(=O)oc2c1 58.4%
O=C1c2cccc(O)c2C(=O)c2c(O)cccc21 59.5%
Cc1cccc(/C(N)=N/OC(=O)c2ccc3c(c2)OCO3)c1 55.8%
CCN(C(=O)c1ccco1)c1nnc(-c2ccc(OC)cc2)s1 51%
CS/C(=N\S(=O)(=O)c1cccs1)Nc1ccc(Br)cc1F 68.3%
Cc1cc(C)cc(Cn2ncc(Cl)c(Cl)c2=O)c1 57.6%
CC1CCN(CCOc2ccc(Cl)c(Cl)c2)CC1 56.5%
CC1CCCN(CCOCCSc2ccccc2)C1 (configuration not stated) 53%

inhibition, inactive:
Cc1ccc(S(=O)(=O)NCc2ccc(C(=O)NCCCN3CCC(Cc4ccccc4)CC3)cc2)cc1 20.4%
CSc1ccc(C(=O)C2CCCN(C(=O)c3ccc4c(c3)no[n+]4[O-])C2)cc1 (configuration not stated) 19.9%
O=C(CN1CCOCC1)Nc1ccccc1Sc1ccc(Cl)cc1 28.6%
CCOc1ccc(C2N(c3ccc(F)cc3)C(=O)C3CCCN32)cc1 (configuration not stated) 26.1%
Cc1cc(Cl)c(OCCCCN2CCOCC2)c(Br)c1 30.6%
COc1ccc(N(CCC#N)S(=O)(=O)c2ccc(Cl)cc2)cc1 26.1%
Cc1ccnc(NS(=O)(=O)c2ccc(NC(=O)CSc3nc(-c4ccccc4)cc(=O)[nH]3)cc2)n1 6.75%
COc1ccc2cnn(-c3ccc(C)cc3)c(=O)c2c1OC 44%
COc1ccccc1NC(=O)CCN1CCN(Cc2ccccc2)CC1 45.7%
COC(=O)c1ccc(Cn2cnc3c(cnn3-c3ccc(Cl)cc3)c2=O)o1 35.1%
c1ccc(Nc2ccccn2)cc1 34.5%
CCOc1ccc(OCCSc2nc3ccccc3o2)cc1 44.1%
O=C1CN(c2nnnn2-c2ccccc2)CCN1 40.9%
O=C(Nc1nc(-c2ccncc2)cs1)c1ccc(S(=O)(=O)N2CCOCC2)cc1 39.9%
Cc1c(Cl)c([N+](=O)[O-])nn1Cc1ccc(C(=O)N/N=C\c2ccccn2)o1 31.1%
CCOc1cc(/C=N/NC(=O)c2nn(C)cc2Br)ccc1OCc1ccccc1Cl 26.2%
C=CCNCCCCOc1ccc(Br)cc1C 46.5%
Cc1ccccc1N=C/C=C1\N(C)c2ccccc2C1(C)C 42.5%
COC(=O)c1ccccc1NC(=O)CN1CCC(n2nnc3cc(F)ccc32)CC1 33.6%
C/C(=N\NC(=O)Cc1csc(N2CCOCC2)n1)c1ccccc1 29.2%
CC(NC(=O)Nn1cnnc1)(C(F)(F)F)C(F)(F)F 26.3%
O=C1Cc2ccccc2C(=O)N1OCc1ccc(Cl)cc1Cl 29.5%
c1ccc(-c2c(-c3ccccc3)n(Cc3ccco3)c3ncnc(NCCCn4ccnc4)c23)cc1 46.7%
CCOC(=O)C1=Nc2ccccc2C1=[N+]=[N-] 46%
CCOC(=O)c1c(C)n(C)c2ccc(OC)c(NC(=O)CN3CCN(C4CCCCC4)CC3)c12 21.6%
CCOc1nnc(C)c2c(C)n(-c3cccc(Cl)c3)nc12 28.1%
Clc1ccc(SCCCCN2CCOCC2)cc1 36.5%
Cc1cc(C)cc(NS(=O)(=O)c2ccc(NC(=O)C3CCCCC3C(=O)O)cc2)c1 (configuration not stated) 26.8%
CC(C)COC(=O)Nc1nnc(SCc2ccccc2F)s1 47.1%
O=C(CSc1ncn[nH]1)NC12CC3CC(CC(C3)C1)C2 19.1%
Cc1cc(N2C(=O)C=CC2=O)c([N+](=O)[O-])cc1C 3%
CC(=O)Nc1cccc(OCCCNC(=O)C2CCC2)c1 39.1%
CCN(CC)S(=O)(=O)c1cccc(C(=O)Oc2cccc(NC(=O)c3cccs3)c2)c1 35.9%
CC(C)C(=O)c1cc2c(cc1NC(=O)Nc1cccc3ccccc13)OCCO2 49.3%
CSCCNC(C)=O 17%
OC(CN1CCCCC1)Cn1c2ccc(Cl)cc2c2cc(Cl)ccc21 (configuration not stated) 49%
O=S(=O)(N1CCCCC1)N1CCN(c2ccc(F)cc2)CC1 45.9%
O=C(/C=C/c1cccs1)c1cc(Br)ccc1OC(=O)N1CCOCC1 45.4%
Cc1csc(NC(=O)CCc2ccc(S(=O)(=O)N3CCOCC3)cc2)n1 40.8%
Cn1nnc(NC(=O)/C=C/c2ccco2)n1 45.4%
CC(C)OCCCNC(=O)c1cc2c(=O)n(C)c3ccccc3c2n1C 30.8%
COc1cc(/C=C/C(=O)Nc2ccc(C)cc2)cc(OC)c1OC 46.8%
COc1cccc(NC2=C(Cl)C(=O)OC2OC(=O)c2ccco2)c1 (configuration not stated) 38.3%
O=C(CCNc1n[nH]c(=O)[nH]c1=O)N/N=C/c1ccc(C(F)(F)F)cc1 23.2%
O=C(NCCN1C(=O)S/C(=C\c2cccnc2)C1=O)c1cccc(OC(F)F)c1 45.1%
CN1CCC(Oc2ccc(Sc3ccccc3)cc2)CC1 40.5%
Cc1ccc(-n2nnnc2C(Cl)c2nnnn2-c2ccc(C)cc2)cc1 40.1%
O=C(N/N=C/c1cccc(F)c1)c1c(O)c2ccccc2[nH]c1=O 38.5%
COCCn1c(SCC(=O)NC(=O)NC(C)(C)C)nc2ccccc21 40.6%
COc1ccc(CCNC(=O)c2sc3cc(C)ccc3c2Cl)cc1 43.6%
O=C(Nc1ccon1)c1cc2ccccc2oc1=O 30.9%
Cn1c(/C(C#N)=C/C2CC=CCC2)nc2ccccc21 (configuration not stated) 45.5%
O=C(c1ccccc1)c1c2c(cc3sc4ccccc4[n+]13)-c1cccc3cccc-2c13 46.8%
NC(=O)c1ncc(C(F)(F)F)cc1Oc1ccc(C(F)(F)F)cc1 42.5%
C/C(=N\NC(=O)c1c[nH]c2ccccc12)c1ccco1 40.6%
CCCCN(CC)S(=O)(=O)c1ccccc1 8.05%
CCOc1ccc(NC(=O)/C=C/c2ccccc2)c([N+](=O)[O-])c1 29.2%
CCOc1ccc(NC(=O)CSc2nnc(C)n2Cc2ccccc2)cc1 37.3%
O=C(O)C1(c2ccccc2)CCN(S(=O)(=O)c2ccc(Br)cc2)CC1 29.4%
Cc1c(-c2nc(N)nc(Nc3ccccc3)n2)oc2ccccc12 45.6%
Clc1ccc(C2=NNC(=NCc3ccc4c(c3)OCO4)SC2)cc1 33.4%
Cc1[nH][nH]c(=O)c1C(c1ccc(-c2ccc(Cl)c(Cl)c2)o1)c1c(C)[nH][nH]c1=O 39.9%
CC(C)CCN(C(=O)Nc1ccccc1)C(C)c1cccs1 (configuration not stated) 42.2%
CCOC(=O)c1c(C)[nH]c(C(=O)COC(=O)c2oc3ccccc3c2C)c1C 31.9%
